Experimental data as given in the supplement of paper PMC11732987, “Enantioselective OTUD7B fragment discovery through chemoproteomics screening and high-throughput optimisation” (Communications Chemistry, 2025).
Unmarked numbers belong to inactive results.

Assays:
Test in all cases: log2 ratio of Biotin-Ahx-Ub-VS probe labelling (fragment/DMSO); higher = less target engagement (more negative = stronger competition), active = hit call of the paper (q ≤ 0.05, log2 ratio ≤ -1)
Settings in all cases: compound concentration: 200 uM; treatment time: 3 h
USP19 = target: T1, USP19 (UniProt O94966)
T1 sequence (whole entry): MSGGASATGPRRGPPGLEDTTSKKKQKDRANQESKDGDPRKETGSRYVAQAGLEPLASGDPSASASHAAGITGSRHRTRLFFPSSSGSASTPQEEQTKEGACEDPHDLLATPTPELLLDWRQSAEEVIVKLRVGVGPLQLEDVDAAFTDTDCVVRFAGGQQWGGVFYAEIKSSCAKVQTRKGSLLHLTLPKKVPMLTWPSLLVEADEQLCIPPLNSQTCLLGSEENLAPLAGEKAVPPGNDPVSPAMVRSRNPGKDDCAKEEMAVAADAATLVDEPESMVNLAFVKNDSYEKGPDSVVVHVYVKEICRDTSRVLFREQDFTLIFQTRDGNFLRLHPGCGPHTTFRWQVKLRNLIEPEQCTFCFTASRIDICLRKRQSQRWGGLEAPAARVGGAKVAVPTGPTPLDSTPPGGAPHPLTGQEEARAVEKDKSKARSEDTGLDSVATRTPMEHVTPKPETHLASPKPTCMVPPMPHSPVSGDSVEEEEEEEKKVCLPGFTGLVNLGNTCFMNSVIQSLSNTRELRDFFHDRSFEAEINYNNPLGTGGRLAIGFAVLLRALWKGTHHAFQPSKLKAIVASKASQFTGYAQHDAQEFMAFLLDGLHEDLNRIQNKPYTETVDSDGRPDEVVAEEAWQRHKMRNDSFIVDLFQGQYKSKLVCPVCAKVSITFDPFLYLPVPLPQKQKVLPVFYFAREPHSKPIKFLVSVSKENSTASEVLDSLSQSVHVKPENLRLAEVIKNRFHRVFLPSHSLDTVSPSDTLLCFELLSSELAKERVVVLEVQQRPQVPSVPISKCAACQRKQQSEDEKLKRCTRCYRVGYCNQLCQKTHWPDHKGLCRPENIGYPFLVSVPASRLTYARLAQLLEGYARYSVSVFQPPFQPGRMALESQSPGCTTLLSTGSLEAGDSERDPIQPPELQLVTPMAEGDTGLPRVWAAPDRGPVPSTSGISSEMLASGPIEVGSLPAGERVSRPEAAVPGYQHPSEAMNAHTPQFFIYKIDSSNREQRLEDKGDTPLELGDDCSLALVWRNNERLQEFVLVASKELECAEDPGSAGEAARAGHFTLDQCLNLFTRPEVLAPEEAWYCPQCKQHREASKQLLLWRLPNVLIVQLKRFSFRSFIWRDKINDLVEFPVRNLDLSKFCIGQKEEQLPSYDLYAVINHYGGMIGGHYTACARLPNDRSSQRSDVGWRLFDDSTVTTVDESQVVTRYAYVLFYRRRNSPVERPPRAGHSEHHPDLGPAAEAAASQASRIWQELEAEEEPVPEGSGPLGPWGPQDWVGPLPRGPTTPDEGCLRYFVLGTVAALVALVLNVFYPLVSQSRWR
Method in brief: (§1)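 HEK293T lysate in Tris/CHAPS/IGEPAL buffer with protease inhibitors (495 µg per sample) was given fragment at 200 µM or vehicle for 3 h, in triplicate. It then received Biotin-Ahx-Ub-VS at 0.5 µM final for 1 h. Labelled DUBs were NeutrAvidin-enriched, digested with LysC and trypsin, and run by diaPASEF LC-MS/MS. Values are average log2 fragment/vehicle ratios by unpaired t-test on global-median-normalised Spectronaut quantities of proteins with ≥2 unique peptides.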

USP24 = USP24 (UniProt Q9UPU5)
Method in brief: as §1

USP25 = target: T2, USP25 (UniProt Q9UHP3)
T2 sequence (whole entry): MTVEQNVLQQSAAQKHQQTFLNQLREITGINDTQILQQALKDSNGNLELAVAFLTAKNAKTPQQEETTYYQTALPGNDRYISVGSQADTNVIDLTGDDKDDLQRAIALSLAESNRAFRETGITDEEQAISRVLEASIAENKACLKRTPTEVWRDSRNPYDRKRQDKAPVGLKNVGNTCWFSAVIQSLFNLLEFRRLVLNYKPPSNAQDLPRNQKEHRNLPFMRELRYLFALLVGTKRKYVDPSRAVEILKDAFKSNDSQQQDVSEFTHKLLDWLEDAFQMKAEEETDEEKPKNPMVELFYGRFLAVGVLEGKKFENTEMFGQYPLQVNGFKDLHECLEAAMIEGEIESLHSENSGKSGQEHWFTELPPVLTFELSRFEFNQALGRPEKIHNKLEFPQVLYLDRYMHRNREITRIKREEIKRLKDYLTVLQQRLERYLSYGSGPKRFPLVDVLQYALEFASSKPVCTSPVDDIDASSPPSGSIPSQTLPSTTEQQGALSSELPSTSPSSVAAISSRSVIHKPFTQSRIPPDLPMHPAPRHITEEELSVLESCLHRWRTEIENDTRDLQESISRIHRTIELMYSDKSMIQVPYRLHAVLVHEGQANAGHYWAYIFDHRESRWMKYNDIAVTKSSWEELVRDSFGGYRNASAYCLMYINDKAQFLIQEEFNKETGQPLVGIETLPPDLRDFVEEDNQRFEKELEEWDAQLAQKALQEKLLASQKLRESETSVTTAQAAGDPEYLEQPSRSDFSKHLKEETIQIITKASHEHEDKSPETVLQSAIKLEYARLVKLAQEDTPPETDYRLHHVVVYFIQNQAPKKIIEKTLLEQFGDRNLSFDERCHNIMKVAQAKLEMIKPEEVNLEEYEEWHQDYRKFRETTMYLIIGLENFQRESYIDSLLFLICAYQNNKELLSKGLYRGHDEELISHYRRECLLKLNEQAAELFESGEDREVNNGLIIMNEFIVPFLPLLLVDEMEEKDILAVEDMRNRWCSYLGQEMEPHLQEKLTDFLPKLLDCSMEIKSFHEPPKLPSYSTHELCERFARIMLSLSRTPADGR
Method in brief: as §1

USP28 = target: T3, USP28 (UniProt Q96RU2)
T3 sequence (whole entry): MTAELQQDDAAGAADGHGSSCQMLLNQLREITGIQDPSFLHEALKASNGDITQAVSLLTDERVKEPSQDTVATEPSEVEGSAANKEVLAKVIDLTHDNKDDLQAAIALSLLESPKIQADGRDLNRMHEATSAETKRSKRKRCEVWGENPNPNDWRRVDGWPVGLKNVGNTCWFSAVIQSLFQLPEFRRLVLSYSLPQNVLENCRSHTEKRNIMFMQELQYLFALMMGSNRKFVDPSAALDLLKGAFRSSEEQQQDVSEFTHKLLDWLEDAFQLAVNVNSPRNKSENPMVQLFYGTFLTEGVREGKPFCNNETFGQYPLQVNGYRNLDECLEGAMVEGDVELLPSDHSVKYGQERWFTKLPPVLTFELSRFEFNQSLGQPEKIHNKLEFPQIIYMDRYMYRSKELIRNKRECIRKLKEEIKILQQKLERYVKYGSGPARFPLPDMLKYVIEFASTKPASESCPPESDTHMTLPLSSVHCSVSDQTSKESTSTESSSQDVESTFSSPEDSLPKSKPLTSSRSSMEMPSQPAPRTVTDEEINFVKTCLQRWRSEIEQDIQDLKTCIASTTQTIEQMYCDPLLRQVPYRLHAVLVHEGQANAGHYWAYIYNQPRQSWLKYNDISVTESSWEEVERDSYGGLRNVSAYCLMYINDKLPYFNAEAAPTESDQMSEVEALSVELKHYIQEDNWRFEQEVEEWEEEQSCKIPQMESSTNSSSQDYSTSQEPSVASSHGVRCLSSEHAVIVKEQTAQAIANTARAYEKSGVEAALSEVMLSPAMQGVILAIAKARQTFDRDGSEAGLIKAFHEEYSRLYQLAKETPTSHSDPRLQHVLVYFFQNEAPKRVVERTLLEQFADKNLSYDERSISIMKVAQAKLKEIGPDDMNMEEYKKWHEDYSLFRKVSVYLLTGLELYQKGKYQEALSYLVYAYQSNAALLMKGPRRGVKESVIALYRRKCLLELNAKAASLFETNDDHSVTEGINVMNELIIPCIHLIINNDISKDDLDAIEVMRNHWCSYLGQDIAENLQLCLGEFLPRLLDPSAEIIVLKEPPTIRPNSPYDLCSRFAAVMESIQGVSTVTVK
Method in brief: as §1

Chain of USP24 (Q9UPU5 whole entry): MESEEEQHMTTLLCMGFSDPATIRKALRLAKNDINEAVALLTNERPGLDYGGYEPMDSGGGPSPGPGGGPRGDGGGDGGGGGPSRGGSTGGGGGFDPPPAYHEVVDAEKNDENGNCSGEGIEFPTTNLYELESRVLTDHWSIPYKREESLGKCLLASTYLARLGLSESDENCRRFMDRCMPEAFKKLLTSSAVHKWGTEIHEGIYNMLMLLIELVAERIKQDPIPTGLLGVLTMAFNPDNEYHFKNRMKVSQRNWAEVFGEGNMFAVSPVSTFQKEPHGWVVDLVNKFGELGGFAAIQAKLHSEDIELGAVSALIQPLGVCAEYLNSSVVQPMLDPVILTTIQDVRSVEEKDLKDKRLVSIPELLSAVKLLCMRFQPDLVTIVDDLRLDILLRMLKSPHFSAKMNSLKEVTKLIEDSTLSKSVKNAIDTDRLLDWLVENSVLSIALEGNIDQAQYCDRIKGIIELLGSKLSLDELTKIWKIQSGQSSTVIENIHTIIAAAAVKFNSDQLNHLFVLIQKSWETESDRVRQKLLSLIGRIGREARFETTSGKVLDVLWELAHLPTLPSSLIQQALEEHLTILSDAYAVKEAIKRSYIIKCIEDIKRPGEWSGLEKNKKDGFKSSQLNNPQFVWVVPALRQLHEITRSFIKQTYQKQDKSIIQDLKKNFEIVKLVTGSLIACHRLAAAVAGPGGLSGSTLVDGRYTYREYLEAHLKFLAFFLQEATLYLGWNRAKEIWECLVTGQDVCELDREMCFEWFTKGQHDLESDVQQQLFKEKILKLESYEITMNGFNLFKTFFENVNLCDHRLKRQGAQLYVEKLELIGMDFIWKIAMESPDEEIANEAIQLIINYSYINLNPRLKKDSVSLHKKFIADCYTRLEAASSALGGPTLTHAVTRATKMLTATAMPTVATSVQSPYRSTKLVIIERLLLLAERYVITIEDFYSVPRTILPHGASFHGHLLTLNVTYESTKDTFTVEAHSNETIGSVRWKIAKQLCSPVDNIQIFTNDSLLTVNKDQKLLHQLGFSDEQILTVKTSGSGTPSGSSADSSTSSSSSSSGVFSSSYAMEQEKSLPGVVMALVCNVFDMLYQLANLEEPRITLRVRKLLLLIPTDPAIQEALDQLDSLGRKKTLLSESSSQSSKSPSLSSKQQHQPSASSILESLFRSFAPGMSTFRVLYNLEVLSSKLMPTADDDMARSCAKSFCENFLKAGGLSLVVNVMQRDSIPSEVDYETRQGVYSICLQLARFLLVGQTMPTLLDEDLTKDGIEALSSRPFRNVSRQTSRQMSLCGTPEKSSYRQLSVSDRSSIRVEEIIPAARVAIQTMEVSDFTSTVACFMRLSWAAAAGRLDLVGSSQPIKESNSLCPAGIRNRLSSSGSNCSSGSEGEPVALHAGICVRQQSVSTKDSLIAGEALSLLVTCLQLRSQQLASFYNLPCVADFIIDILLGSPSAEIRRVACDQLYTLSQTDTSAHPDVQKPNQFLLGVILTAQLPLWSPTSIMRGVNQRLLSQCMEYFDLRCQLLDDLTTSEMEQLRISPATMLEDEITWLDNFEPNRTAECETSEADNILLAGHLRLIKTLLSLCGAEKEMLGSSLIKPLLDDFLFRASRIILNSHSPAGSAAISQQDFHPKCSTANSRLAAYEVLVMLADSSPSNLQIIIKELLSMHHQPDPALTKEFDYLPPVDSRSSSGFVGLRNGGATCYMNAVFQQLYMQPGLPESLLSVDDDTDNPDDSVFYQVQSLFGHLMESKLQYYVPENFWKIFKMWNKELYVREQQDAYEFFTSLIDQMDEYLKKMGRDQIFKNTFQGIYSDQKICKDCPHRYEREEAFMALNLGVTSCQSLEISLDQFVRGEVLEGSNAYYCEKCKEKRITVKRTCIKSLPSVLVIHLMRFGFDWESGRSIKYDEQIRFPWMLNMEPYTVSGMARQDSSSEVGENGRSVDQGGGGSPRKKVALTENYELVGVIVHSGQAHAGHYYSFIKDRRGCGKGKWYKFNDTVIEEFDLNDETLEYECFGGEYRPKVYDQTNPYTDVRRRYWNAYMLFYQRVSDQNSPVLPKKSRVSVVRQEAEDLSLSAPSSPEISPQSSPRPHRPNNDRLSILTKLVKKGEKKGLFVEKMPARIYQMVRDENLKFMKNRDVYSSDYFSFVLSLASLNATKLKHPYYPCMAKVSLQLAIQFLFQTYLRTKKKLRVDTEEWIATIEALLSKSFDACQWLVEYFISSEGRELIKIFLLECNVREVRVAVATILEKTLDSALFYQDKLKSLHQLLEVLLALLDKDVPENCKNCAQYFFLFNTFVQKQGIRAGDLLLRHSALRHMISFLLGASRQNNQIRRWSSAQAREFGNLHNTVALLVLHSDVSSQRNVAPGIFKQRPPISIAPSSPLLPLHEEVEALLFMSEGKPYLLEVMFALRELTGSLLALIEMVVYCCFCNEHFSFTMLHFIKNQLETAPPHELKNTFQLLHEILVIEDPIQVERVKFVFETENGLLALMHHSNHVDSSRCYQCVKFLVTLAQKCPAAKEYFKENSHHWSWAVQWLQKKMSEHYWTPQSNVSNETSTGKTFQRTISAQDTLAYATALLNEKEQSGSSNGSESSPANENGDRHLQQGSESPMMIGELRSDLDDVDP

N#Cc1ccccc1N1CCN(C(=O)CCl)CC1
log2 ratio of Biotin-Ahx-Ub-VS probe labelling (USP19): -0.813 | log2 ratio of Biotin-Ahx-Ub-VS probe labelling (USP24): -1.15 (active) | log2 ratio of Biotin-Ahx-Ub-VS probe labelling (USP25): -0.657 | log2 ratio of Biotin-Ahx-Ub-VS probe labelling (USP28): -1.05
